# This is a sample that favours compounds with a hit; in the whole collection about 2.4% have one here.
# M1 PAM = positive allosteric modulators of human M1 muscarinic receptor | activation, % at 3 µM | 360,000 compounds, 0.088% hits | CHO-K1 hM1, Fluo-8 calcium fluorescence, ACh EC20; 0% = ACh EC20, 100% = maximal ACh; in the data active = activation above about 19%, passing the limit was not always enough
# Target sequence (P11229 whole entry, looked up): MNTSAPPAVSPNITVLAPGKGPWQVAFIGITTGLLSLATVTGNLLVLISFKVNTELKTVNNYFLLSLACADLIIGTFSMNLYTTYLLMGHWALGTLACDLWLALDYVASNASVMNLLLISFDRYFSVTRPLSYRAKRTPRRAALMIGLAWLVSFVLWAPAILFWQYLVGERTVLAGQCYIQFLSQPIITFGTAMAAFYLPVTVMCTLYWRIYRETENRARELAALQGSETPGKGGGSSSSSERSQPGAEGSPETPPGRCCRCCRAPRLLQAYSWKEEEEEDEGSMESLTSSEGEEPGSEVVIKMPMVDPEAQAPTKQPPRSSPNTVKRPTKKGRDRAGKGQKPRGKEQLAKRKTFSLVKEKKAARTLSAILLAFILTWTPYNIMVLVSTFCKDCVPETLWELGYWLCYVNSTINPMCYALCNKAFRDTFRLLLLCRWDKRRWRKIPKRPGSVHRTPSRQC
# CHRM1 antagonist = antagonists of human M1 muscarinic receptor. P11229. CHO-K1 hM1, Fluo-8 calcium fluorescence, ACh EC80 antagonist. inhibition, % at 3 µM. 360,000 compounds, 1.3% hits. AID 588852;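 active = percent inhibition above its own plate's cutoff, namely the mean of that plate's compound wells plus 3 SD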;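 note: peak over basal fluorescence ratio during 140 s after agonist addition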
# CHO-K1 Ca antag = nonselective inhibitor or artifact in parental CHO-K1 cells; inhibition, % at 3 µM; 360,000 compounds, 0.6% hits; AID 602250; ATP-induced calcium, Fluo-8 fluorescence;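 active = inhibition above a per-plate cutoff, the plate's mean sample inhibition plus 3 SD, cut at about 24% in these data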
# CHRM1 agonist = activates human CHRM1 receptor; activation, % at 3 µM; 360,000 compounds, 0.33% hits; CHO-K1 hM1, Fluo-8 calcium fluorescence, agonist mode; 0% DMSO, 100% acetylcholine EC100; AID 588814;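 active = activation above the run's mean compound activation plus 3 SD, cut at about 16% in these data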;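 note: peak over basal fluorescence ratio within a 140 s kinetic read after compound addition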
# M1 PAM parental = counter-screen for M1 PAMs: effect in parental CHO-K1 cells | ATP EC20, Fluo-8 calcium fluorescence; 0% at ATP EC20, 100% at ATP max | activation, % at 3 µM | 360,000 compounds, 0.02% hits;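 active = activation above the run cutoff, the mean activation of all test compounds plus 3 SD, cut at about 40% in these data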;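 note: peak over basal fluorescence ratio in a 140 s read after ATP addition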
# CHO-K1 Ca ag = counter-screen for M1 agonists: effect in parental CHO-K1 cells; Fluo-8 calcium fluorescence; scaled to maximal ATP response, vehicle zero; 360,000 compounds, 0.48% hits; activation, % at 3 µM; in the data active = activation above about 15%;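 note: untransfected CHO-K1 host cells lacking M1 receptor as counterscreen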
# Hits are given with their value; i = inactive; nt = not tested or not shown.
SMILES,M1 PAM,CHRM1 antagonist,CHO-K1 Ca antag,CHRM1 agonist,M1 PAM parental,CHO-K1 Ca ag
Cc1ccc(C2/C=C\CC(NC(=O)OCC3c4ccccc4-c4ccccc43)CC(=O)N2Cc2ccccc2)cc1 (stereo unspecified),i,i,i,i,i,i
COc1ccc(C(=O)Nc2cccc(S(=O)(=O)N3CCCC3)c2)cc1S(=O)(=O)N1CCOCC1,i,43,i,i,i,i
CCOC(=O)C1CCCN(C(=O)/C=C/c2cc(OC)c(OC)c(OC)c2)C1 (stereo unspecified),i,i,i,24,i,i
CC(=O)c1ccc(N2CCN(S(=O)(=O)c3cccc4nsnc34)CC2)cc1,i,i,24.2,i,i,i
CCN1CCN(S(=O)(=O)c2ccc(Cl)c(C(=O)N(C)Cc3ccccc3)c2)CC1,i,i,23.7,i,i,i
Cc1cc(/C=N/n2cnnc2)c(C)n1-c1ccc(OCc2ccc(Cl)cc2Cl)cc1,i,i,42.6,i,i,i
CCN(CC)CCNc1ccnc2cc(Cl)ccc12,i,i,i,i,i,i
CCN(CC)C(=O)N1CCN(S(=O)(=O)c2ccccc2)CC1,27.7,i,i,i,i,i
COc1ccc(Cl)cc1Nc1cc(C)nc2nc(C)nn12,i,i,i,i,i,i
S=C(Nc1cccc2ccccc12)NN1CCOCC1,i,i,i,i,i,i
O=C(Nc1ccc(S(=O)(=O)N2CCOCC2)cc1)c1ccccc1Br,i,i,i,i,i,i
CC(C)c1nc(=S)n(-c2ccccc2)[nH]1,i,i,28,i,i,i
C[C@@H]1CCCCCCCCCCC1=O,i,i,i,i,i,i
O=C(CN1CCCCCC1)N1c2ccccc2C=Cc2ccccc21,i,98,i,i,i,i
CC(=O)c1ccc(NC(=O)Cn2cnc(S(=O)(=O)N3CCc4ccccc43)c2)cc1,i,i,25,i,i,i
Cc1ccccc1Cn1c(C)c(C(=O)NCc2cccc(Cl)c2)sc1=O,i,i,i,i,i,i
O=S(=O)(c1cccc(Br)c1)N1CCN(c2ncnc3scc(-c4ccccc4)c23)CC1,i,i,i,i,i,i
NS(=O)(=O)c1ccc(CCNC(=O)CNC(=O)c2ccc(F)cc2)cc1,i,i,i,i,i,i
COc1ccc(C(=O)C2CCCN(S(=O)(=O)c3ccc(C(C)=O)cc3)C2)c(C)c1 (stereo unspecified),i,43,i,i,i,16
O=C(Nc1cccc(Cl)c1N1CCOCC1)c1ccc(Br)o1,i,i,i,i,i,i
COc1ccc(N2CCN(S(=O)(=O)c3cccc4nsnc34)CC2)cc1,i,i,i,i,i,i
CC(C)Cn1c(N)c(C(=O)COC(=O)CCNS(=O)(=O)c2ccccc2)c(=O)n(C)c1=O,i,i,i,i,i,i
Cc1cc(Cl)ccc1NC(=S)NCc1ccc(Cl)cc1,i,i,i,i,i,i
CCOC(=O)Nc1ccc2c(c1)N(C(=O)CCN(C)C)c1ccccc1S2,i,51,i,i,i,i
Cc1ccc(/C=C2\SC(N3CCN(C(c4ccccc4)c4ccccc4)CC3)=NC2=O)o1,i,52,i,i,i,i
SMILES,M1 PAM,CHRM1 antagonist,CHO-K1 Ca antag,CHRM1 agonist,M1 PAM parental,CHO-K1 Ca ag
c1ccc(Oc2cccc(OCCCn3cncn3)c2)cc1,20.7,i,i,i,i,i
CCN1CCN(c2ccc(S(=O)(=O)N3CCOCC3)cc2NC(=O)c2ccc(Cl)cc2Cl)CC1,i,i,i,i,i,i
COc1ccccc1C(NC(=O)C1CCCCC1)c1c(O)ccc2ccccc12 (stereo unspecified),i,i,i,i,i,20
COc1ccccc1NC(=O)c1ccccc1-c1nc(-c2ccccc2OC)no1,i,29,i,i,i,i
O=C(Nc1nnc([C@@H]2C[C@H](O)[C@@H](CO)O2)s1)c1cccc(Oc2ccccc2)c1,i,i,i,i,i,i
CSc1ccc(C(=O)C2CCCN(Cc3ccc(N4CCNC4=O)cc3)C2)cc1 (stereo unspecified),i,96.6,i,i,i,i
CCOC(=O)c1oc2ccccc2c1COC(=O)CNC(=O)c1ccc(C)cc1,i,i,i,i,i,i
CC(=O)Nc1ccc(Nc2ncnc3c2cnn3-c2ccc(C)cc2C)cc1,i,i,26,i,i,i
CC1(c2ccc(OC(F)F)cc2)NC(=O)N(CC(=O)Nc2cccc(F)c2)C1=O (stereo unspecified),i,40.4,44.3,44.5,i,32.3
CCN(CC)S(=O)(=O)c1ccc(Oc2ccccc2)c(N)c1,i,i,i,i,i,i
O=C(NC1CCCCC1)C(=O)c1c(-c2ccccc2)[nH]c2ccccc12,i,i,27,i,i,i
Cc1ccccc1-n1c(-c2ccc(Cl)cc2)cnc1SCC(=O)NC1CCS(=O)(=O)C1 (stereo unspecified),i,i,i,i,i,i
CN(C(=O)COC(=O)/C=C/c1cccs1)C1CCCCC1,i,i,i,i,i,i
CC(=O)Nc1ccc(S(=O)(=O)Oc2ccc(/C=N/NC(=O)c3ccc(Cl)cc3)cc2)cc1,i,i,i,i,i,i
C=C(C)CSc1nc2sc3c(c2c(=O)n1-c1ccc(C)cc1)CCN(C)C3,i,i,i,i,i,i
O=C(CCN1C(=O)c2ccccc2C1=O)N(CCO)Cc1ccccc1,i,101.5,i,i,i,i
COc1ccc(CC(=O)OCC(=O)Nc2cccnc2Cl)cc1OC,i,34.7,i,i,i,i
Cc1ccccc1C(=NCCCN(C)C)c1ccccc1C,i,77.2,i,i,i,i
Cc1ccc(S(=O)(=O)N2CCOC2CNC(=O)C(=O)NCC(C)C)cc1 (stereo unspecified),24,i,i,i,i,i
Cc1cc(C)n2c(NC3CCCC3)c(-c3ccc(F)cc3)nc2n1,nt,nt,i,nt,i,i
COc1ccc(CN(C)C(=O)c2cc(S(=O)(=O)N3CCCCCC3)ccc2OC)cc1OC,i,i,i,i,i,i
